# Measurements as given in PubChem BioAssay (NCI).
# This is part of a sample that, as a whole, favours compounds with a hit. Of some 83,000 tested, about 20% had one in any assay.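 Negative percent growth values reflect cell death: -40 means 40% of the cells present at the start died, and -100 means all died.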 Unmarked numbers belong to inactive results. Active and inactive are the calls of the source. Rule for the calls: active = growth percent below 10; inactive = the rest.
# Columns and labels:
# Assay in all cases: NCI-60 one-dose screen, 48 h (100 = growth as untreated, 0 = no growth, -100 = all killed)
# Conditions in all cases: 10 µM unless noted
# [1] = test system: NCI-H23 lung
# [2] = test system: NCI-H226 lung
# [3] = test system: NCI-H322M lung
# [4] = test system: HOP-62 NSCLC
# [5] = test system: NCI-H460 lung
# [6] = test system: HOP-92 NSCLC
# [7] = test system: 786-0 renal
# [8] = test system: COLO 205 colon
# [9] = test system: DU-145 prostate
# [10] = test system: K-562 leukemia
# [11] = test system: MALME-3M melanoma
# [12] = test system: MDA-MB-231 breast
# [13] = test system: RXF 393 renal
# [14] = test system: SF-268 CNS
# [15] = test system: SF-295 CNS
# [16] = test system: SF-539 CNS
# [17] = test system: M14 melanoma
# [18] = test system: A549/ATCC NSCLC
# [19] = test system: UACC-257 melanoma
Compound,growth [1],growth [2],growth [3],growth [4],growth [5],growth [6],growth [7],growth [8],growth [9],growth [10],growth [11],growth [12],growth [13],growth [14],growth [15],growth [16],growth [17],growth [18] [%],growth [19] [%]
N=C(N)c1ccc(-c2ccc(-c3cccs3)s2)cc1F,-62.8% (active),-65.6% (active),-92.4% (active),-96.2% (active),-57.4% (active),-62% (active),-86% (active),-87.1% (active),-77.4% (active),-6.25% (active),-73.4% (active),-74.1% (active),-92.6% (active),-77.1% (active),-71.2% (active),-93.9% (active),-78.3% (active),–,–
O=C(Nc1cccc(-n2ccc3c(NC(=O)c4ccccc4)nccc32)c1)c1ccc(Cl)c(Cl)c1,-31.3% (active),31.1%,-61.6% (active),-82.2% (active),-67.8% (active),-31.9% (active),-93% (active),-27.7% (active),-73.3% (active),–,-56% (active),-53.9% (active),-92.7% (active),-55% (active),-69.8% (active),-71.2% (active),-83.4% (active),–,–
CC(=O)C1CCC2C3CC(C)=C4CC(O)CCC4(C)C3CCC12C (centres undefined),99.5%,93.4%,103%,124%,109%,102%,94.3%,–,119%,86.1%,–,101%,111%,102%,113%,90.7%,98.1%,99.6,117
COC(=O)[C@@H](Cc1c[nH]c2ccccc12)NC(=O)/C=C/c1ccccc1,39.4%,60.2%,33.8%,19%,9.94% (active),54.6%,28.8%,97.3%,12%,15.9%,35.1%,37.7%,-25.6% (active),42.9%,-1.2% (active),-66.8% (active),-37.5% (active),–,–
C[N+](C)(C)CCCCCCCCCC[N+](C)(C)C,88.7%,95.6%,118%,96.2%,98.2%,103%,109%,–,–,–,93%,83.6%,101%,98.2%,113%,119%,97.1%,103,107
ClCCn1cnc2c(SCc3ccccc3Cl)ncnc21,53.1%,57%,40.4%,64%,2.49% (active),62.3%,33%,41.7%,25.4%,13%,43%,66.5%,–,31.3%,8.93% (active),30.9%,–,40.1,58.7
COc1cc2ccc(C(C)=O)cc2cc1OC,99.5%,81.4%,104%,81.8%,100%,86%,107%,97.1%,111%,118%,107%,109%,–,101%,–,95.6%,110%,–,–
Cc1cc(Nc2c3ccccc3nc3ccccc23)ccc1NS(C)(=O)=O,47%,41.8%,34.3%,36.9%,14.4%,-5.41% (active),39.8%,18.3%,29.3%,17.7%,44.1%,50%,35%,37.5%,34.4%,15%,45.1%,–,–
CC(C)(C)c1cc(C[P+](c2ccccc2)(c2ccccc2)c2ccccc2)cc(C(C)(C)C)c1O,-6.21% (active),32.3%,-9.5% (active),8.73% (active),3.54% (active),-32.6% (active),8.5% (active),-92.6% (active),20.5%,3.48% (active),-18.1% (active),27.9%,11.7%,19.4%,-3.88% (active),3.24% (active),11.7%,–,–
